JMJD2A Tudor: inhibitors of human JMJD2A Tudor domain. AlphaScreen JMJD2A-Tudor / H3K4me3 peptide binding. O75164. Potency, µM (highest dose often 114 µM), for the others: at the top dose activity change, negative = inhibition, actives largely listed as inhibitors. 4.4% of 390,000 active; further: potency means the concentration at half of the fitted maximal effect; on the % scale 0 is the no-effect control and ±100 the full control effect; nearly all actives have a fitted effect of over 50% in size
BAZ2B block: BAZ2B (human) inhibition. AlphaScreen BAZ2B-H3K14Ac peptide displacement. Potency, µM (top dose mostly 114 µM), for inactives: at the highest dose activity change, negative = inhibition, actives largely listed as inhibitors. 4.4% of 360,000 active. AID 504333; further: potency means the concentration at half of the fitted maximal effect; on the % scale 0 is the no-effect control and ±100 the full control effect; nearly all actives have a fitted effect of over 60% in size
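Multi-concentration screen (max 110 uM) measuring displacement of acetylated histone H3 peptide from BAZ2B by AlphaScreen, using 50 nM protein, 50 nM peptide and 10 ug/mL streptavidin donor plus Ni-chelate acceptor beads.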
G9a inh: G9a (human) methyltransferase inhibition; Q96KQ7; Potency, µM (highest dose often 102 µM), inactives show top-dose activity, negative = inhibition, usual class: inhibitors; 8.8% of 350,000 active; G9a H3K9 monomethylation, AlphaScreen, 2 h; further: potency means the concentration at half of the fitted maximal effect; on the % scale 0 is the no-effect control and ±100 the full control effect; nearly all actives have a fitted effect of over 75% in size
Target sequence (Q96KQ7 913-1193 limits assumed): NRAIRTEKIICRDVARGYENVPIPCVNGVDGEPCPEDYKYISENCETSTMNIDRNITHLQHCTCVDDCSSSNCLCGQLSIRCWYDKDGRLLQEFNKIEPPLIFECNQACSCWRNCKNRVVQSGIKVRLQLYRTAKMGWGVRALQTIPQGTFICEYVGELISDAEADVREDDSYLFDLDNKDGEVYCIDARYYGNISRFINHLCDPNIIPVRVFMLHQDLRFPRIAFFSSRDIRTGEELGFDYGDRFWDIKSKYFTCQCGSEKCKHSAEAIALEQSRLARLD
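Step 1: enzyme (final 20 nM) with compound, 15 min RT. Step 2: substrate peptide 500 nM and SAM 20 uM, 2 h RT. Step 3: anti-H3K9me1 antibody and AlphaScreen beads, 10 min, then plate read.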
PI5P4K alpha inh: blocks human PI5P4K alpha kinase activity; P48426; PI5P4Kalpha enzyme, ADP-Glo luminescence, 60 min; active compounds read low; max response, %; 1.2% of 330,000 active; active means max response of -50% or lower; inconclusive means between -30% and -50%; inactive means -30% or higher; further: value at the top dose of about 77 µM; on the % scale 0 is the no-effect control and ±100 the full control effect
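qHTS, 1536-well: enzyme/substrate mix, compound by pin tool, 5 microM ATP final; RT 60 min; ADP-Glo reagents 1 (45 min) then 2 (30 min); luminescence.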
HP1b chromo inh: inhibitors of HP1-beta chromodomain binding to methylated histone tails; 0.56% of 390,000 active; AlphaScreen HP1-beta / biotin-H3K9me3 peptide binding; P83916; AID 540317; Potency, µM (top dose mostly 114 µM), for the others: at the top dose activity change, negative = inhibition, actives largely listed as inhibitors; further: potency means the concentration at half of the fitted maximal effect; nearly all actives have a fitted effect of over 70% in size
Target sequence (P83916 whole entry, looked up): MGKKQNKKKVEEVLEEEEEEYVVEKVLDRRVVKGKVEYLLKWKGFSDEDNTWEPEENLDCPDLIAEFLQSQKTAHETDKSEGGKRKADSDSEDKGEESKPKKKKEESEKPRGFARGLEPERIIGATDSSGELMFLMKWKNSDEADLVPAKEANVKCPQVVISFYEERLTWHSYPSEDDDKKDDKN
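Compound inhibition of the preformed complex between 50 nM HP1-beta and 50 nM biotinylated H3K9me3 peptide was read by AlphaScreen. Buffer was PBS pH 7.4 with 0.01% Tween-20. Incubations ran 30 min at room temperature, with 10 ug/mL donor/acceptor beads.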
PLK1 PBD block: inhibitors of human PLK1 polo-box domain binding | 2.8% of 360,000 active | AID 720504 | Plk1 PBD binding of FITC phosphopeptide, fluorescence polarization | Potency, µM, inactives show max response, negative = inhibition, usual class: inhibitors | P53350; further: potency means the concentration at half of the fitted maximal effect; series mostly up to about 57 µM; on the % scale 0 is the no-effect control and ±100 the full control effect; nearly all actives have a fitted effect of over 65% in size
Numbers without * were called inactive; ? = inconclusive; · = not tested or not shown; [ ] = remark or other dose. Most compounds without a hit are left out; they make up all but 12% or so of the library. Unless noted, the call rests on the fitted dose curve; in most records, active means well fitted curve in the direction sought with a large enough effect; inconclusive means small, poorly fitted or top-dose-only effect, or another doubt; inactive means no such curve, though single readings can be large; an effect the other way counts as inactive or inconclusive.

SMILES	JMJD2A Tudor	BAZ2B block	G9a inh	PI5P4K alpha inh	HP1b chromo inh	PLK1 PBD block
O=C(COC(=O)c1ccc(-c2ccc([N+](=O)[O-])cc2)o1)NC(=O)NC1CCCCC1	-31%	-6%	40µM*	1	-11%	-12%
COC(=O)c1ccccc1NC(=O)Cc1nc(-c2ccc(OC)cc2)no1	-12%	-9%	-26%[59 µM]	·	33%	·
Cc1ccc(NC(=O)c2sc3nc(N4CCOCC4)c4c(c3c2N)CCCC4)cc1	·	·	·	-25	·	?
CCNc1oc(-c2cccc3ccccc23)nc1C#N	-7%	-3%	0%[59 µM]	-4	16%	-5%
O=C(Oc1ccc(F)c(F)c1)c1ccc2c(=O)n3c(nc2c1)CCC3	1%	-4%	?	-14	36%	0%
Cc1cc(C)n(-c2nnc(C)n2N)n1	?	-14%	50µM*	-5	6%	3%
COc1ccc(-c2ccc3c(c2)S(=O)(=O)c2cccc(C(=O)N4CCN(C5CCCCC5)CC4)c2C3=O)cc1OC	79µM*	·	·	-4	-11%	1%
COc1ccc(N(CC(=O)NCC(C)C)S(=O)(=O)c2ccccc2)cc1	?	-14%	17%	-26	-15%	19µM*
CCOC(=O)C(=O)Cc1cccnn1	3.5µM*	·	·	-24	?	?
Cc1noc(C)c1COC(=O)C1CCN(S(=O)(=O)c2c(Cl)cccc2Cl)CC1	5%	0%	13%[0.501 µM]	0	32%	-3%
Cc1cc(C(=O)CSc2ccc3c(c2)OCCO3)c(C)n1C1CC1	-26%	79µM*	?	1	-15%	-11%
CCCCN1CCC2C=CCC(C(=O)O)C2C1=O (stereo not drawn)	-21%	·	·	·	28%	·
COc1ccc(C(=O)CCN2CCN(c3ccccc3OC)CC2)cc1	-23%	?	50µM*	-3	26%	-23%
Cn1cccc1Cc1nnc(SCC(=O)NC2CCCC2)n1CCc1ccccc1	?	-34%	79µM*	-1	9%	-9%
CCc1cccc(C)c1NC(=O)C1CCCN1C(=O)NCc1ccccc1 (stereo not drawn)	-9%	6%	-11%	-8	26%	-17%
COc1ccc(OC)c(Nc2nc(N(C)c3ccccc3)nc(N)c2[N+](=O)[O-])c1	?	?	35µM*	-2	-17%	-3%
Cc1cccc(N2CCN(CC(=O)NCC3CCCCC3)CC2)c1C	5µM*	50µM*	28µM*	·	?	-9%
COC(=O)C1=C(C)N(c2cccc(Cl)c2)C(=O)C1	-9%	-7%	?	-4	31%	-10%
CC1=C(C(=O)OCC2CCCO2)C(c2ccc(C)o2)C2=C(CC(c3ccc(N(C)C)cc3)CC2=O)N1 (stereo not drawn)	·	40µM*	11µM*	·	·	·
Cc1sc2ncnc(Sc3ccccc3C(=O)Nc3ccccc3Cl)c2c1C	7%	-10%	3.5µM*	-2	40%	-1%
CCC1Oc2ccc(C)cc2N(CC(=O)NCc2ccc(OC)cc2)C1=O (stereo not drawn)	-5%	-3%	-4%[59 µM]	·	15%	·
COc1ccc(C(=O)OCc2cc(=O)n3nc(-c4cccs4)sc3n2)cc1	-28%	-23%	14%[59 µM]	·	19%	·
COc1ccccc1-c1nc(SCC(=O)Nc2ccccc2F)n[nH]1	2%	-5%	25%	-1	23%	6%
COc1ccc(N=C(C)C2C(=O)c3ccccc3C2=O)cc1	·	·	·	6	·	-6%
O=C(c1ccccc1)c1ccc(N2CCOCC2)cc1	9%	·	·	4	67%	-7%
CCN1C(=O)CC(C(=O)OC)=C1C	1%	3%	-26%	-4	53%	3%

Assay outcomes (PubChem)
